The record followed here is PubChem BioAssay (NCATS).

The structures appear in SMILES notation. Inconclusive results are not listed. Calls of active or inactive are those of the source. Calls come from the whole dose curve.

Experiment [1] can be described thus: Confirmatory qHTS for VERO E6 Cytotoxicity Assay: Counterscreen for SARS-CoV-2 CPE Assay (AID 1508605). Note: nearly all actives have a fitted effect of over 60% in size. Note: potency is the fitted concentration of half-maximal effect. Particulars: cell viability luminescence; series mostly up to 20 µM.
The nature of experiment [2]: Confirmatory qHTS for activators (rescue) of SARS-CoV-2 Cytopathic Effect (CPE) (AID 1508606). Note: nearly all actives have a fitted effect of over 70% in size. Note: potency is the fitted concentration of half-maximal effect. Conditions: Vero E6 SARS-CoV-2 CPE rescue, viability luminescence; series mostly up to 20 µM. Background: In qHTS, concentration-response curves come from the screen itself.
A short description of experiment [3]: Cytotoxicity counterscreen for inhibitors of SARS-CoV-2 cell entry (AID 1645845). Note: nearly all actives have a fitted effect of over 50% in size. Particulars: cell viability (SARS-CoV-2 entry assay cells); series mostly up to 57.1 µM. Summed up: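 After a 15 min room-temperature ATPLite 1step step, luminescence reflected ATP remaining in HEK293-ACE2 cells exposed to compound for 1 h plus 48 h at 37 C, with percent activity set by cell and no-cell controls.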

Experiment [4] can be described thus: Primary qHTS to identify inhibitors of SARS-CoV-2 cell entry (AID 1645846). Note: nearly all actives have a fitted effect of over 45% in size. Note: potency is the fitted concentration of half-maximal effect. Particulars: SARS-CoV-2 pseudovirus cell entry assay, luminescence; activity change, negative = inhibition: at 57.1 µM (top of the series) unless noted. A digest of the protocol: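 Inhibition of spike-mediated entry was scored in human ACE2-transfected Expi293F cells. Particles were MLV-pseudotyped with Wuhan-Hu-1 S carrying a 19-aa C-terminal deletion; signal was luciferase after two days, scaled between spike PP and fusion-protein-free PP.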

Experiment [5] in a line: Confirmatory qHTS to identify inhibitors of SARS-CoV-2 cell entry (AID 1645844). Note: potency is the fitted concentration of half-maximal effect; nearly all actives have a fitted effect of over 45% in size. Conditions: SARS-CoV-2 pseudotyped particle cell entry, luciferase; series mostly up to 57.2 µM. Summed up: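 Using stable human ACE2 Expi293F cells, compounds preincubated 1 hr before spike pseudoparticle infection; luciferase signal after 48 hr at 37C, 5% CO2, normalised to spike PP and no-fusion-protein PP wells.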

On to `O[C@H]1[C@H]2c3cc4c(cc3CN3CCC(=C[C@@H]1O)[C@H]23)OCO4`, for which, in experiment [1], the Potency is 3.16 µM (active).

For the molecule `CC(C)(C)c1ccc(C(=O)Nc2cc(Cl)c(Br)cc2C(=O)O)cc1`, the Potency in experiment [1] is 10 µM (active). Consider `COc1ccc(-c2csc(NC(=O)[C@H]3CCCCN3S(=O)(=O)c3ccc(C)cc3)n2)cc1`, for which the Potency entry in experiment [1] is “inactive”. Turning to `COC(=O)Nc1cc(Nc2cc(NC3CC3)c3ncc(C#N)n3n2)c(Cl)c(N2CCN(C)CC2)c1`, the Potency in experiment [1] was 2.51 µM (active). Besides, the Potency entry in experiment [2] was “inactive”.

Take `CC/C(=C(/CC)c1ccc(O)c(CN(CC)CC)c1)c1ccc(O)c(CN(CC)CC)c1`: the Potency entry in experiment [1] is “inactive”. In addition, the Potency in experiment [2] is 8.91 µM (active). Regarding `Cc1ccc(-c2c(C(=O)CCl)n(CCCO)c3ncnc(N)c23)cc1`, in experiment [1], the Potency entry is “inactive”. With `CCC(CC)COC(=O)[C@H](C)N[P@](=O)(OC[C@H]1O[C@@](C#N)(c2ccc3c(N)ncnn23)[C@H](O)[C@@H]1O)Oc1ccccc1`, the Potency result in experiment [1] is “inactive”. For the same molecule, the Potency in experiment [2] is 10 µM (active). For `C/C=C(\C)C(=O)OC1C(C)C2(O)C3C=C(C)C(=O)C3CC(CO)=CC2C2C(C)(C)C12OC(C)=O` (stereo not drawn), the Potency entry in experiment [1] is “inactive”. Still for that read-out and setting: in the case of `O=C1NC(=O)c2cc(Nc3ccc(F)cc3)c(Nc3ccc(F)cc3)cc21` it was 11.2 µM (active).

Turning to `CN(C)CCN(Cc1ccccc1)C(=O)c1cc(-c2ccc(F)cc2)n2nc(C(C)(C)C)cc2n1`, the Potency entry in experiment [1] and in experiment [2] was “inactive” each time. For `CO[C@H]1/C=C\C=C(\C)C(=O)NC2=CC(=O)C(NCCN(C)C)=C(C[C@@H](C)C[C@H](OC)[C@H](O)[C@@H](C)/C=C(/C)[C@@H]1OC(N)=O)C2=O`, the Potency in experiment [1] is 5.62 µM (active). With `Cc1ccc(NCCN(C)CCNc2ccnc3cc(Cl)ccc23)c2c(=O)c3ccccc3sc12`, the Potency result in experiment [1] and in experiment [2] was “inactive” throughout. As to `CCC(C)C(=O)OC1C(C)C2(O)C(C=C(CO)CC3(O)C(=O)C(C)=CC32)C2C(C)(C)C12OC(=O)C(C)C` (stereo not drawn), the Potency entry in experiment [1] and in experiment [2] was “inactive” throughout.

In the case of `Cc1nnc(-c2ccc(-c3ccc(C(=O)Nc4ccc(O)c(N5CCN(C)CC5)c4)cc3)c(C)c2)o1`, the Potency entry in experiment [1] is “inactive”. The Potency in experiment [2] is 8.91 µM (active). For `Cc1cnc(NC(=O)c2cc(S(=O)(=O)N(C)C)ccc2N2CCCC2)s1` the same measures were “inactive” and 2.82 µM (active). Regarding `CS(=O)(=O)NCC1CCC(Nc2nc3c(s2)CCSc2ccccc2-3)CC1` (stereo not drawn), the Potency result in experiment [1] was “inactive”. Consider `CN(C)c1nc(NC2CCC(NCCc3ccc(Br)cc3OC(F)(F)F)CC2)nc2ccccc12` (stereo not drawn), for which the Potency in experiment [1] was 3.98 µM (active). Further, the Potency entry in experiment [2] was “inactive”. Regarding `CCC(C)C(=O)OC12C(OC(C)=O)C(C)C3(O)C(C=C(CO)CC4(O)C(=O)C(C)=CC43)C1C2(C)C` (stereo not drawn), the Potency result in experiment [1] was “inactive”. Consider `CCOc1ccc(-c2nc(-c3cccc4c3CCC4NCCO)no2)cc1OCC` (stereo not drawn), for which, in experiment [1], the Potency result was “inactive”. For the same molecule, the Potency in experiment [2] is 11.2 µM (active). As for `O=C1c2ccccc2-c2nc3nnnn3nc21` (tested in a mixture with another compound), the Potency in experiment [1] is 1.12 µM (active). In addition, the Potency entry in experiment [2] was “inactive”. Take `CCN(CC)CCN(Cc1ccc(-c2ccc(C(F)(F)F)cc2)cc1)C(=O)Cn1c(SCc2ccc(F)cc2)nc(=O)c2c1CCC2`: the Potency in experiment [1] is 10 µM (active).

`COc1ccc(NC(=O)c2ccc(-c3ccc(-c4nnc(C)o4)cc3C)cc2)cc1N1CCN(C)CC1`: the Potency result in experiment [1] is “inactive”. In addition, the Potency in experiment [2] was 6.31 µM (active). Take `O=C(/C=C/c1ccccc1)NC(NC(=S)Nc1cccc2cccnc12)C(Cl)(Cl)Cl` (stereo not drawn): in experiment [1], the Potency entry was “inactive”. Consider `CCN(CC)CCCS(=O)(=O)N[C@H](CCc1ccccc1)c1nc(Cc2ccc(Br)cc2)no1`, for which the Potency result in experiment [1] was “inactive”. Moreover, the Potency in experiment [2] was 11.2 µM (active). Turning to `Nc1nc(Nc2ccc3c(c2)CC[C@@H](N2CCCC2)CC3)nn1-c1cc2c(nn1)-c1ccccc1CCC2`, the Potency in experiment [1] is 10 µM (active); in experiment [4], 12.6 µM (active). Further, the Potency entry in experiment [3] is “inactive”. For the molecule `CC#C[C@@H](CC(=O)O)c1ccc(OCc2cccc(-c3ccc(C(F)(F)F)cc3)c2)cc1`, the Potency result in experiment [1] and in experiment [3] was “inactive” in each case. Besides, the Potency in experiment [2] was 11.2 µM (active). `Cc1cc(C)c(CNC(=O)c2cc(-c3ccc(N4CCN(C)CC4)nc3)cc3c2c(C)cn3C(C)C)c(=O)[nH]1`: the Potency entry in experiment [1] and in experiment [3] was “inactive” in each case. Besides, the Potency in experiment [2] is 10 µM (active); in experiment [5], 27.1 µM (active). The activity change, negative = inhibition in experiment [4] is -89.9%. Consider `COc1ccc2c(c1)CN(C(=O)CCN1CCC(Cc3ccccc3)CC1)CCS2`, for which the Potency entry in experiment [1] was “inactive”. For the same molecule, in experiment [2], the Potency was 4.92 µM (active). The corresponding values for `CC1CCN(C(c2ccc(F)cc2)c2ccc(C(C)C(=O)O)cc2-c2ccc(C(F)(F)F)cc2)CC1` (stereo not drawn) are 11.2 µM (active) and “inactive”. For the molecule `C/C(=N\NC(=O)c1cccc(S(=O)(=O)N2CCOCC2)c1)c1cc(Cl)ccc1O`, the Potency in experiment [1] is 1 µM (active). In experiment [3], the Potency result was “inactive”. Turning to `Fc1ccc2c(CCNCc3cccc(OCC(F)(F)C(F)F)c3)c[nH]c2c1`, the Potency result in experiment [1] is “inactive”. Further, the Potency in experiment [2] was 10 µM (active). On to `COc1ccc(NS(=O)(=O)c2sc3ccc(Cl)cc3c2C)cc1N1CCNCC1`, for which, in experiment [1], the Potency result was “inactive”. Besides, in experiment [2], the Potency was 10 µM (active). For the molecule `COCCNCc1ccc(-c2cc3nccc(Oc4ccc(NC(=O)C5(C(=O)Nc6ccc(F)cc6)CC5)cc4F)c3s2)nc1`, the Potency in experiment [1] is 5.01 µM (active). In experiment [3], the Potency entry is “inactive”. In addition, the activity change, negative = inhibition in experiment [4] was -25.9%. For the molecule `C[C@H](NC(=O)[C@H](Cc1ccccc1)NC(=O)OCc1ccccc1)C(=O)CF`, in experiment [1], the Potency entry is “inactive”. The Potency in experiment [2] was 0.126 µM (active). `CCCN1CCN(c2ccc(C(=O)NC3(C(=O)NCC#N)CCCCC3)cc2)CC1`: the Potency result in experiment [1] and in experiment [3] was “inactive” in each case. For the same molecule, the Potency in experiment [2] was 1 µM (active).

For `Nc1ncnc2c1c(-c1ccc(Oc3ccccc3)cc1)nn2[C@@H]1CCCNC1`, in experiment [1], the Potency was 8.91 µM (active). The Potency result in experiment [2] was “inactive”.

Take `Cc1cc2cc(Oc3ccnc(Nc4cccc(CS(=O)(=O)NCCN(C)C)c4)n3)ccc2[nH]1`: the Potency in experiment [1] was 11.2 µM (active); in experiment [4] it was 35.5 µM (active). Also, in experiment [2], the Potency result was “inactive”. In the case of `c1ccc2c(-c3cnn4cc(-c5ccc(OCCN6CCOCC6)cc5)cnc34)ccnc2c1`, the Potency result in experiment [1] and in experiment [4] was “inactive” in each case.

In the case of `CN(C)CCN(Cc1ccc(-c2ccc(CNCCc3ccccc3)cc2)cc1)C(=O)CCC1CCCC1`, in experiment [1], the Potency is 3.98 µM (active). Further, the Potency entry in experiment [2] was “inactive”.

In the case of `CONC(=O)Nc1ccc(-c2sc3c(c2CN(C)Cc2ccccc2)c(=O)n(-c2ccccc2)c(=O)n3Cc2c(F)cccc2F)cc1`, the Potency entry in experiment [1], in experiment [2] and in experiment [3] was “inactive” each time.
